Source: PubChem BioAssay
CD11b adhes inh – inhibitors of CD11b/CD18 adhesion to fibrinogen, primary screen, K562 cells, luminescence; ATPlite luminescence; Mn2+ added to activate the integrin; hit rate 0.54% among 93,000; Integrin beta-2 (Homo sapiens) + Integrin alpha-M (Homo sapiens), P05107+P11215; inhibition, % at 10 µM;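 active = primary inhibition of 50% or more at 10 µM, then 40% or more on retest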
E coli WT exp – growth inhibitors of wild-type E. coli, primary screen, strain BW25113, expanded library, OD600; OD600 absorbance; AID 710, 2007; hit rate 0.15% among 98,000; growth inhibition, % at 100 µM;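 active = growth inhibition above about 50% at one test dose, limit read from the data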;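 note: growth measured after 20 h incubation at 37 °C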
Mac1 fbg enh – enhancers of CD11b/CD18 adhesion to fibrinogen, primary screen, K562 cells, luminescence; AID 1499, 2009; hit rate 0.07% among 93,000; ATPlite luminescence; activation, % at 10 µM;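 active = 10 µM primary screen giving 50% or more activity, confirmed by 40% or more on retest at that dose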
Cav3 T inh – Cav3.2 calcium influx blockers – cell-based, Fluo-4 calcium fluorescence, FDSS, MLSMR library, primary screen | B-score at 10 µM | Voltage-dependent T-type calcium channel subunit alpha-1H (Homo sapiens), O95180 | Cav3.2-expressing cells; stronger effect = lower value | hit rate 4% among 100,000 | AID 449739, 2010;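 active = single-dose well whose peak fluorescence ratio is a statistical outlier from its plate by either plate-standardised score or position-corrected B-score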
* marks the source's active call; other numbers are inactive results. Many of the other results were omitted from the sample, so hits are more common in it than they were.

`Cc1oc(-c2ccccc2F)nc1CN1CCC(C(=O)NCCC2=CCCCC2)CC1` gave CD11b adhes inh -6, E coli WT exp 10, Mac1 fbg enh -1 and Cav3 T inh -5.7*.
CCn1c(COc2ccccc2)nnc1SCC(=O)Nc1cc(OC)ccc1OC was read as E coli WT exp 1 and Cav3 T inh -0.12.
`CCCSc1nc2sc3c(c2c(=O)[nH]1)CCN(Cc1ccccc1)C3` gave CD11b adhes inh -3, E coli WT exp 9, Mac1 fbg enh 56 and Cav3 T inh -5.9*.
`O=C(c1cn(-c2ccccc2)nc1-c1cccs1)N1CCN(c2ccccn2)CC1` gave CD11b adhes inh -22, E coli WT exp -19, Mac1 fbg enh 0 and Cav3 T inh -6.2*.
For Cc1cccc(C(=O)N[C@H](C(=O)Nc2nccs2)C(C)C)c1 the results were CD11b adhes inh 9 and Mac1 fbg enh -5.
For COc1ccc(S(=O)(=O)N2CCCN(CC(=O)Nc3ccc4c(c3)OCO4)CC2)cc1 the results were E coli WT exp 4 and Cav3 T inh -0.44.
Screening CC1CCN(C(=O)CSCC(=O)Nc2nc(-c3cccs3)cs2)CC1 returned E coli WT exp -12 and Cav3 T inh -5.7*.
For COc1cc(C(=O)N2CCN(c3ncnc4sc(C)c(C)c34)CC2)cc(OC)c1OC the results were CD11b adhes inh 60*, E coli WT exp 0, Mac1 fbg enh -12 and Cav3 T inh 1.2.
Screening O=C(NCc1ccccc1Cl)c1ccc2nc[nH]c2c1 returned CD11b adhes inh 1 and Mac1 fbg enh 1.
O=C1NC[C@@H](Cc2cccc3ccccc23)N(CC2(c3ccccc3)CC2)C1=O was read as Cav3 T inh -0.014.
For O=C(O)CCCN1C(=O)/C(=C/c2ccc(-c3nc4ccccc4s3)o2)SC1=S the results were CD11b adhes inh 93*, E coli WT exp 5 and Mac1 fbg enh 41.
Screening O=C(Nc1cn(-c2ccccc2)nc1-c1ccc(F)cc1)c1ccccc1 returned CD11b adhes inh -12 and Mac1 fbg enh -2.
Screening CC(C)C(NC(=O)CSc1ccc(Cl)cc1)C(C)C returned CD11b adhes inh 1, E coli WT exp -1, Mac1 fbg enh 2 and Cav3 T inh -0.65.
`O=C(CN1C(=O)COc2ccccc21)N(Cc1cccnc1)Cc1ccccc1F` gave CD11b adhes inh -1, E coli WT exp 4, Mac1 fbg enh 3 and Cav3 T inh -0.07.
For CCn1c(SCC(=O)NCc2ccccc2)nnc1-c1c[nH]c2ccccc12 the results were CD11b adhes inh -11, E coli WT exp 9, Mac1 fbg enh -8 and Cav3 T inh 0.39.
`Cc1ccc(CN(CC(=O)N/N=C/c2ccco2)S(=O)(=O)c2ccc(C)cc2)cc1` gave CD11b adhes inh 4, E coli WT exp -14, Mac1 fbg enh 1 and Cav3 T inh -3.5.
For O=C(CSc1nccn1-c1ncc(C(F)(F)F)cc1Cl)c1ccc(Cl)cc1 the results were E coli WT exp 4 and Cav3 T inh -2.5*.
Screening N#CC1=C(N)NC(SCC(=O)c2ccc(Cl)cc2)=C(C#N)C12CCCC2 returned CD11b adhes inh 64*, E coli WT exp -1, Mac1 fbg enh -8 and Cav3 T inh -1.9.
`Cc1ccc(-c2cc(C(F)F)n3ncc(C(=O)Nc4c(C)nn(Cc5c(Cl)cccc5Cl)c4C)c3n2)cc1` gave CD11b adhes inh 32, E coli WT exp -1, Mac1 fbg enh 116* and Cav3 T inh 0.069.
CC(C)CCn1c(N2CCN(c3cccc(Cl)c3)CC2)nc2c1c(=O)[nH]c(=O)n2C was read as E coli WT exp -3 and Cav3 T inh -8.5*.
`CC1(C)CCCC(C)(C)N1CC(O)COCCOc1ccc(Br)cc1` (centres undefined) gave CD11b adhes inh 23 and Mac1 fbg enh 7.
Screening Cc1cc(=O)n2[nH]c(SCc3ccccc3)nc2n1 returned CD11b adhes inh 2, E coli WT exp -3, Mac1 fbg enh -1 and Cav3 T inh 0.27.
`CCN(CC)S(=O)(=O)c1cccc(-c2nnc(SCC(=O)c3cc(C)n(C4CC4)c3C)o2)c1` gave CD11b adhes inh 9, Mac1 fbg enh 3 and Cav3 T inh 0.87.
`COc1ccc2c(c1)C(C)(CCN)C(=O)N2C` (centres undefined) gave Cav3 T inh 0.72.
Screening Cc1ccc(N(CC(=O)NCCSCc2ccco2)S(=O)(=O)c2ccc(C)cc2)cc1 returned E coli WT exp -19 and Cav3 T inh -5.3*.
